Results filed as inconclusive are left out. Values without a mark were called inactive. Activity calls are given as the source filed them. Calls come from the whole dose curve; as a rule, active = well fitted inhibition curve with a large enough effect; inconclusive = small, poorly fitted or top-dose-only effect, or effect the other way, or another doubt; inactive = no such curve, though single readings can be large or run the other way.
experiment: Confirmation Concentration-Response Assay for lipid storage modulators; conditions: Drosophila S3 cells, lipid droplet BODIPY/CellTracker ratio, 18-24 h; series mostly up to 46.1 µM; activity change, negative = inhibition: at the top concentration; note: nearly all actives have a fitted effect of over 80% in size;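 for activity change, negative = inhibition: -100% = full block of lipid deposition by 20 µM Triacsin C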
Summary of the method: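 Cells at 5,000/well received compound as a titration plus oleic acid (added as 400 uM solution) and were incubated 18–24 h at 24 °C. BODIPY 493/503 lipid signal and CellTracker Red cell count were read by 488-nm laser-scanning cytometry. Activity was normalised to 20 uM Triacsin C.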
Potency is the fitted concentration of half-maximal effect.

**Q.** With `Cc1ccc(C)c(S(=O)(=O)N2CCN(CC(=O)Nc3sccc3C#N)CC2)c1` as the compound, how does the Potency read?
**A.** 9.96 µM (active)

**Q.** With `COc1ccc(CCNC(=O)CSc2nnc(-c3ccccc3)c3ccccc23)cc1OC` as the compound, how does the Potency read?
**A.** 4.45 µM (active)

**Q.** With `CCN1CCN(Cc2ccc(NC(=O)c3ccc(C)c(NC(=O)c4c[nH]c5cc(C(F)(F)F)ccc5c4=O)c3)cc2C(F)(F)F)CC1` as the compound, how does the Potency read?
**A.** 8.88 µM (active)

**Q.** Which Potency does the source give for `COc1ccc2oc(C(=O)OCC(=O)NCCc3ccc(S(N)(=O)=O)cc3)c(C)c2c1` here?
**A.** 4.99 µM (active)

**Q.** With `CCOc1ccc2nc(NC(=O)CSc3nc(SC)ns3)sc2c1` as the compound, how does the Potency read?
**A.** 4.45 µM (active)

**Q.** Which Potency does the source give for `CCOC(=O)c1cc2c(ccn2C)n1CC(=O)N1C(C)CCCC1C` (stereo not given) here?
**A.** 11.2 µM (active)

**Q.** Which “activity change, negative = inhibition” value does the source give for `CN(CC1CCCO1)S(=O)(=O)c1ccc(C(=O)Nc2ccc(F)cc2)cc1` (stereo not given) here?
**A.** 20.8%

**Q.** With `COC(=O)c1cc(C)sc1NC(=O)C1CC(=O)NN1Cc1ccccc1` (stereo not given) as the compound, how does the Potency read?
**A.** 1.41 µM (active)

**Q.** With `O=C(NCc1ccccc1)NC1(C(=O)N2CCCC2)CCCCC1` as the compound, how does the “activity change, negative = inhibition” value read?
**A.** -14.5%

**Q.** With `c1ccc(-c2cnn3c(-c4ccccc4)c(-c4ccccc4)nc3n2)cc1` as the compound, how does the Potency read?
**A.** 3.15 µM (active)

**Q.** Which Potency does the source give for `CCN(CC)S(=O)(=O)c1cc(NC(=O)CNc2cccc(S(=O)(=O)N3CCOCC3)c2)ccc1C` here?
**A.** 2.81 µM (active)

**Q.** With `COc1ccc(OC)c(CCNC(=O)Cn2sc3nc(C)cc(C)c3c2=O)c1` as the compound, how does the Potency read?
**A.** 4.99 µM (active)

**Q.** Which Potency does the source give for `Cc1sc2ncnc(NCC3COc4ccccc4O3)c2c1C` (stereo not given) here?
**A.** 1.99 µM (active)

**Q.** For `Cc1cc(C(=O)O[C@H]2[C@H](Cc3ccccc3)NS(=O)(=O)[C@H]3C[C@@H]4C=C[C@]23O4)ccc1[N+](=O)[O-]`, which “activity change, negative = inhibition” value is on record?
**A.** -10.7%

**Q.** Which Potency does the source give for `OC1(c2cccc(C(F)(F)F)c2)CCN(c2ncnc3c2[nH]c2ccc(F)cc23)CC1` here?
**A.** 7.91 µM (active)

**Q.** For `Cc1cc(C)cc(-n2ncc3c2CCCC3NC(=O)c2csnn2)c1` (stereo not given), which Potency is on record?
**A.** 0.0112 µM (active)

**Q.** Which Potency does the source give for `CCOc1ccc(CCNC(=O)COC(=O)/C=C/c2ccccc2)cc1OCC` here?
**A.** 3.53 µM (active)

**Q.** For `O=C(NC1CCCc2c1cnn2-c1cc(F)cc(F)c1)c1cc[n+]([O-])cc1` (stereo not given), which “activity change, negative = inhibition” value is on record?
**A.** 22.7%

**Q.** With `CCOC(=O)C1CCN(C(=O)C2(NC(=O)NC3CCCCC3)CCCCC2)CC1` as the compound, how does the Potency read?
**A.** 1.41 µM (active)

**Q.** Which “activity change, negative = inhibition” value does the source give for `CCOc1ccc(CCNC(=O)COC(=O)C2CCN(c3ccc(C(F)(F)F)cn3)CC2)cc1OCC` here?
**A.** -22.7%
